A selection: hits, their analogues and other compounds. The true share with any hit is near 4.1%.
Jurkat NFkB inh: inhibitors of the PMA/ionomycin-induced NF-kB reporter in Jurkat cells | PMA/ionomycin-induced NF-kB luciferase reporter, luminescence | inhibition, % at 4 µM | hit rate 0.53% among 330,000 | AID 435003; in the data active = inhibition above about 50%
697 NFkB inh: inhibitors of the PMA/ionomycin-induced NF-kB reporter in 697 B cells; 697 B-cell NF-kB luciferase reporter, 16 h; inhibition, % at 4 µM; hit rate 0.33% among 330,000; in the data active = inhibition above about 35%
Mdm2 MdmX PPI: inhibitors of human Mdm2/MdmX interaction; O15151+Q00987; SaOS-2 split-luciferase Mdm2/MdmX complementation, luminescence; inhibition, % at 8 µM; hit rate 3% among 330,000;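 active = inhibition of at least 50% at 8 µM in the primary screen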
aSyn 5UTR inh: MLPCN primary screen, SNCA 5' untranslated region. alpha-synuclein 5'UTR reporter, inhibitor activity. inhibition, % (tested at 7.5 µM). hit rate 0.82% among 300,000. AID 1813; in the data active = inhibition above about 60%;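 also: H4 neuroglioblastoma cells stably carrying SNCA 5'UTR luciferase fusion; 0% = DMSO wells and 100% = positive control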
KLF5 inhibitor: kruppel-like factor 5 inhibition; DLD-1 KLF5 promoter-luciferase reporter, luminescence; inhibition, % at 5 µM; hit rate 0.23% among 290,000;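 active = inhibition above a per-plate limit of that plate's mean compound inhibition plus 3 SD, cut at about 60% in these data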;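 also: 0% = DMSO wells and 100% = LY294002 at 200 µM; higher means less KLF5 promoter-driven luciferase light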
Gli-Sufu antag: blocks Gli-Sufu signaling in a luciferase reporter. Sufu-KO-LIGHT fibroblasts, Gli luciferase reporter luminescence. hit rate 0.74% among 340,000. inhibition, % at 5 µM;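 active = inhibition above about 55%, limit read from the data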;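 also: 0% = DMSO-treated cells and 100% = wells with medium but no cells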
Mdm2-MdmX conf: human Mdm2/MdmX binding inhibition, confirmed | inhibition, % at 8 µM | hit rate 55% among 10,000 | luminescent assay | shares compounds with Mdm2 MdmX PPI; in the data active = inhibition above about 40%
Full FLuc ctr: counter-screen for Mdm2/MdmX inhibitors: full-length luciferase; inhibition, % at 8 µM; hit rate 77% among 6,200; shares compounds with Mdm2 MdmX PPI; SaOS-2 full-length luciferase counterscreen, luminescence; AID 504607;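 active = mean inhibition at 8 µM reaching about 37%, which flags the compound as non-specific, limit read from the data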;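 also: p53-null SaOS-2 cells with luciferase driven by a doxycycline-inducible promoter; compound on cells about two nights before reading with doxycycline added after day one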
Numbers without * were called inactive.

How did O=C(NNc1c2ccccc2nc2ccccc12)c1ccc(Cl)cc1 do in these assays?
Jurkat NFkB inh: -17; 697 NFkB inh: -2; Mdm2 MdmX PPI: 87*; aSyn 5UTR inh: -80; KLF5 inhibitor: -4; Gli-Sufu antag: 10; Mdm2-MdmX conf: 67*; Full FLuc ctr: 43*

How did Cc1ccc(C(=O)c2oc3ccccc3c2NC(=O)c2cc(-c3cc(C)ccc3O)n[nH]2)cc1 do in these assays?
Jurkat NFkB inh: 5; 697 NFkB inh: 6; Mdm2 MdmX PPI: 78*; aSyn 5UTR inh: -30; KLF5 inhibitor: -16; Gli-Sufu antag: -6; Mdm2-MdmX conf: 32; Full FLuc ctr: 72*

Results for CN(C)N1C(N)=C(C#N)C(c2ccccc2)C2=C1CC(C)(C)CC2=O (stereo not given) ?
Jurkat NFkB inh: 5; 697 NFkB inh: 0; Mdm2 MdmX PPI: 2; aSyn 5UTR inh: 8; KLF5 inhibitor: -12; Gli-Sufu antag: -12

Results for COCCCNC(=O)c1ccc(Cn2c(=O)c3ccccc3n(Cc3ccccc3C#N)c2=O)cc1 ?
Jurkat NFkB inh: 2; 697 NFkB inh: -2; Mdm2 MdmX PPI: 53*; aSyn 5UTR inh: inconclusive; KLF5 inhibitor: -14; Gli-Sufu antag: -5; Mdm2-MdmX conf: 19

What do the screens show for `COc1cccc(COc2ccc3c(C)cc(=O)oc3c2)c1`?
Jurkat NFkB inh: -128; 697 NFkB inh: -159; Mdm2 MdmX PPI: -198; aSyn 5UTR inh: -164; KLF5 inhibitor: -183; Gli-Sufu antag: -92

What do the screens show for `CC[C@H]1OC(=O)[C@H](C)[C@@H](O[C@H]2C[C@@](C)(OC)[C@@H](O)[C@H](C)O2)[C@H](C)[C@@H](O[C@@H]2O[C@H](C)C[C@H](N(C)C)[C@H]2O)[C@](C)(O)C[C@@H](C)CN(C)[C@H](C)[C@@H](O)[C@]1(C)O`?
Jurkat NFkB inh: 8; 697 NFkB inh: 6; Mdm2 MdmX PPI: 46; aSyn 5UTR inh: -33; Gli-Sufu antag: 14

Results for COc1cc([N+](=O)[O-])cc(/C=N/NC(=O)C(C)Nc2ccccc2C)c1O (stereo not given) ?
Jurkat NFkB inh: -4; 697 NFkB inh: -6; Mdm2 MdmX PPI: 51*; aSyn 5UTR inh: -2; KLF5 inhibitor: -12; Gli-Sufu antag: 1; Mdm2-MdmX conf: 26; Full FLuc ctr: 67*

How did O=C(NNC(=S)NC1CCCCC1)c1sc2ccccc2c1Cl do in these assays?
Jurkat NFkB inh: 12; 697 NFkB inh: 3; Mdm2 MdmX PPI: 5; aSyn 5UTR inh: -6; KLF5 inhibitor: -6; Gli-Sufu antag: -14

Results for C/C(N)=C(/C#N)C(=O)CSc1nnnn1-c1ccc(C)cc1 ?
Jurkat NFkB inh: -7; 697 NFkB inh: -40; Mdm2 MdmX PPI: -23; aSyn 5UTR inh: -90; KLF5 inhibitor: -69; Gli-Sufu antag: -17

What do the screens show for `CCc1ccc(-c2cc3c(=O)n(CC(=O)NCCCN4CCC(Cc5ccccc5)CC4)nc(C)n3n2)cc1`?
Jurkat NFkB inh: 23; 697 NFkB inh: -35; Mdm2 MdmX PPI: 100*; aSyn 5UTR inh: 9; KLF5 inhibitor: -27; Gli-Sufu antag: 20; Mdm2-MdmX conf: 99*; Full FLuc ctr: 53*

Results for CC(C)(C)c1cc(NC(=O)CSc2nncs2)n(-c2ccccc2)n1 ?
Jurkat NFkB inh: 5; 697 NFkB inh: 3; Mdm2 MdmX PPI: 0; aSyn 5UTR inh: 22; KLF5 inhibitor: 6; Gli-Sufu antag: 8

Results for Cc1c(-c2ccc(Br)cc2)[n+](=O)c2c(n1[O-])CCCC2 ?
Jurkat NFkB inh: 4; 697 NFkB inh: 12; Mdm2 MdmX PPI: 15; aSyn 5UTR inh: 25; KLF5 inhibitor: -1; Gli-Sufu antag: -4

What do the screens show for `COc1ccccc1NC(=O)CSc1nc2n[nH]c(C)c2c(=N)n1-c1ccccc1Cl`?
Jurkat NFkB inh: 11; 697 NFkB inh: 11; Mdm2 MdmX PPI: 68*; aSyn 5UTR inh: -22; KLF5 inhibitor: -18; Gli-Sufu antag: 15; Mdm2-MdmX conf: 41*; Full FLuc ctr: 71*

How did CCCCN(CC)CCCNC(=O)c1cc2c(=O)n(CC)c3ccccc3c2s1 do in these assays?
Jurkat NFkB inh: -10; 697 NFkB inh: 22; Mdm2 MdmX PPI: 79*; aSyn 5UTR inh: -321; KLF5 inhibitor: -33; Gli-Sufu antag: 39; Mdm2-MdmX conf: 60*; Full FLuc ctr: 55*

Results for Cc1cc(N)n2ncc(-c3ccccc3)c2n1 ?
Jurkat NFkB inh: -80; 697 NFkB inh: -92; Mdm2 MdmX PPI: -184; aSyn 5UTR inh: -149; KLF5 inhibitor: -178; Gli-Sufu antag: -105

What do the screens show for `CCN1C(=O)[C@H]2[C@@H](c3ccc(-c4cccc(Cl)c4)c(OC)c3)N3CCCC[C@@]3(C(=O)OC)[C@H]2C1=O`?
Jurkat NFkB inh: 4; 697 NFkB inh: -9; Mdm2 MdmX PPI: 59*; Gli-Sufu antag: -6; Mdm2-MdmX conf: 28

What do the screens show for `O=C(N/N=C/c1cccc(Cl)c1)c1c(O)c2c([nH]c1=O)CCCC2`?
Jurkat NFkB inh: -49; 697 NFkB inh: -47; Mdm2 MdmX PPI: 69*; aSyn 5UTR inh: -100; KLF5 inhibitor: 1; Gli-Sufu antag: 3; Mdm2-MdmX conf: -19

How did Cc1cc(Cl)nc2c(C(C)C)cccc12 do in these assays?
Jurkat NFkB inh: -3; 697 NFkB inh: -3; Mdm2 MdmX PPI: 6; aSyn 5UTR inh: 27; KLF5 inhibitor: -11; Gli-Sufu antag: -9

What do the screens show for `Cc1nn(-c2ccccc2)nc1CNC(=O)C1CCC1`?
Jurkat NFkB inh: 4; 697 NFkB inh: 9; Mdm2 MdmX PPI: -18; KLF5 inhibitor: 0; Gli-Sufu antag: 0

What do the screens show for `COc1ccc(CN2CCc3c([nH]c4ccccc34)C2)cc1Br`?
Jurkat NFkB inh: -5; 697 NFkB inh: -16; Mdm2 MdmX PPI: 69*; aSyn 5UTR inh: -22; KLF5 inhibitor: -31; Gli-Sufu antag: 20; Mdm2-MdmX conf: 25

What do the screens show for `CCOC(=O)N1CCC(N2CCCC(C(=O)c3ccccc3OC)C2)CC1` (stereo not given)?
Jurkat NFkB inh: -1; 697 NFkB inh: 11; Mdm2 MdmX PPI: 5; aSyn 5UTR inh: 9; KLF5 inhibitor: -42; Gli-Sufu antag: 12

Results for COc1ccc2ccccc2c1-c1sc(Nc2ccccc2)n[n+]1-c1ccc(F)cc1 ?
Jurkat NFkB inh: 12; 697 NFkB inh: 7; Mdm2 MdmX PPI: 76*; aSyn 5UTR inh: 3; KLF5 inhibitor: -9; Gli-Sufu antag: 18; Mdm2-MdmX conf: 27

What do the screens show for `CCCCN(CC)CCCNC(=S)Nc1ccc2nc(N3CCN(C)CC3)cc(C)c2c1`?
Jurkat NFkB inh: -29; 697 NFkB inh: -3; Mdm2 MdmX PPI: 56*; aSyn 5UTR inh: -41; KLF5 inhibitor: -14; Gli-Sufu antag: 12; Mdm2-MdmX conf: 21

Results for Cn1nccc1C(=O)Oc1ccc(/C=N/NC(=O)c2ccccc2O)cc1 ?
Jurkat NFkB inh: 6; 697 NFkB inh: -21; Mdm2 MdmX PPI: 0; aSyn 5UTR inh: -20; KLF5 inhibitor: -26; Gli-Sufu antag: 24

Compound activity as filed in PubChem.
